Data taken from PubChem BioAssay (Tox21).
Records with an inconclusive call do not appear. Active and inactive are the calls of the source. Unless noted, calls follow the shape of the dose curve; as a rule, active = well fitted curve in the direction sought with a large enough effect in the repeat runs; inconclusive = weak or mixed curves; inactive = no such curve, though single readings can be large; an effect the other way counts as inactive or inconclusive.

Experiments:
[1] = qHTS assay to identify small molecule antagonists of the vitamin D receptor (VDR) signaling pathway - cell viability counter screen (AID 743225); also: nearly all actives have a fitted effect of over 50% in size
In short: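 Compounds were pinned onto VDR-bla HEK 293T cells together with 1-alpha,25-dihydroxyvitamin D3 at 3 nM final. After 16 h at 37C and 5% CO2 plus the reporter readout, cell viability was measured by CellTiter-Glo luminescence (30 min, room temperature).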

[2] = qHTS assay to identify small molecule agonists of the NFkB signaling pathway - cell viability counter screen (AID 1159515; calls by dose curve; also: series mostly up to about 61 µM; nearly all actives have a fitted effect of over 55% in size)
In short: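 Viability in NFkB-bla ME-180 cells was measured by CellTiter-Glo luminescence, 30 min room temperature, in wells already treated 5 hr with compounds and read for reporter FRET.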

[3] = qHTS assay to identify small molecule agonists of the endoplasmic reticulum stress response signaling pathway (AID 1159516; active = well fitted activation curve with a large enough effect in the signal ratio in the repeat runs, not every such curve was filed as active; the % refers to the signal ratio)
In short: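 ER stress element reporter (bla) in HeLa. 1,500 cells/well, overnight attachment; 5 hr compound; 2 hr RT substrate; dual-emission fluorescence.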

[4] = qHTS assay to identify small molecule agonists of the endoplasmic reticulum stress response signaling pathway - cell viability counter screen (AID 1159517; calls by dose curve;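 also: HeLa cells carrying an ER stress response element beta-lactamase reporter; series mostly up to about 61 µM; nearly all actives have a fitted effect of over 50% in size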)
In short: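 CellTiter-Glo was added to wells already read for beta-lactamase FRET, and luminescence was recorded 30 min later. Cells: ESRE-bla HeLa, 1,500 per well, compound exposure 5 hr at 37 C.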

[5] = qHTS assay to identify small molecule antagonists of the retinoid-related orphan receptor gamma (ROR-gamma) signaling pathway - cell viability counter screen (AID 1159520); also: nearly all actives have a fitted effect of over 50% in size
In short: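 Tet-on ROR gamma CHO cells (1,000/well) were plated 4 hr, given compounds in DMSO for 2 hr at 37 C, then induced with 1 uM final doxycycline for 16 hr. Viability was read as ATP by CellTiter-Glo luminescence after 30 min.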

[6] = molecular target: Nuclear receptor ROR-gamma (Homo sapiens) (UniProt P51449); experiment: qHTS assay to identify small molecule antagonists of the retinoid-related orphan receptor gamma (ROR-gamma) signaling pathway (AID 1159521;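 also: CHO cells with doxycycline inducible ROR-gamma driving an RORE luciferase reporter; top concentration of the series differs between compounds; nearly all actives have a fitted effect of over 50% in size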)
In short: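 Test compounds were applied to Tet-on RORγ CHO cells 2 h ahead of doxycycline hyclate (1 uM final). Luciferase reporter activity was quantified by luminescence after 16 h at 37 C and 5% CO2.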

[7] = qHTS assay to identify small molecule agonists of the AP-1 signaling pathway (AID 1159526; calls by dose curve)
[8] = molecular target: Retinoic acid receptor RXR-alpha (Homo sapiens) (UniProt P19793); experiment: qHTS assay to identify small molecule agonists of the RXR signaling pathway (AID 1159527; calls by dose curve; also: nearly all actives have a fitted effect of over 35% in size)
In short: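 Using 9-cis retinoic acid as the reference agonist, chemicals were tested in HEK 293T cells […] for 16 hr; substrate loading lasted 2 hr at room temperature.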

[9] = qHTS assay to identify small molecule agonists of the RXR signaling pathway - cell viability counter screen (AID 1159529)
In short: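 Compounds dissolved in DMSO were pinned onto HEK 293T cells carrying a beta-lactamase reporter under RXR-alpha control and incubated 16 hr. Cytotoxicity was then quantified by CellTiter-Glo luminescence.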

[10] = qHTS assay to identify small molecule antagonists of the retinoid acid receptor (RAR) signaling pathway - cell viability counter screen (AID 1159551); also: nearly all actives have a fitted effect of over 35% in size
In short: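 Following overnight attachment, C3RL4 reporter cells received DMSO-dissolved compounds and then retinol (1 uM final). Six hours later at 37 C, ATP content was measured by CellTiter-Glo luminescence.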

[11] = qHTS assay to identify small molecule agonists of the AP-1 signaling pathway - cell viability counter screen (AID 1159525; calls by dose curve; also: nearly all actives have a fitted effect of over 55% in size)
In short: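 ME-180 AP-1-bla, 2500 cells/well, Opti-MEM + 0.5% dialyzed FBS; overnight 37 °C; cpd 15-pt titration, 5 h 37 °C; CellTiter-Glo 30 min RT; luminescence read; normalised to TOAB and DMSO controls.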

[12] = qHTS assay to identify small molecule antagonists of the retinoic acid receptor (RAR) signaling pathway (AID 1159552; also: nearly all actives have a fitted effect of over 50% in size)
In short: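 Test chemicals and DMSO controls were pin-transferred onto C3RL4 cells a day after seeding; retinol (1 uM final) followed at once. Luminescent reporter output was quantified after 6 hr of co-incubation and 30 min with detection reagent.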

[13] = qHTS assay to identify small molecule antagonists of the estrogen related receptor (ERR) signaling pathway from Tox21 library - cell viability counter screen (AID 1224834); also: nearly all actives have a fitted effect of over 30% in size
In short: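 Viability readout (CellTiter-Fluor fluorescence, 30 min at 37 C) multiplexed with the ERR assay; cells treated 17.5 h at 37 C with compounds delivered in DMSO.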

[14] = qHTS assay to identify small molecule antagonists of the estrogen related receptor (ERR) signaling pathway - cell viability counter screen (AID 1224818);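 also: series mostly up to about 46 µM; viability measured after 17.5 h of compound exposure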
In short: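 Here, ERR cells are plated at 2,000 cells per well, allowed 6 h to attach, and treated with compounds in DMSO for 17.5 h at 37 C. CellTiter-Fluor is then added and fluorescence read after 30 min.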

[15] = qHTS assay to identify small molecule antagonists of the estrogen related receptor (ERR) signaling pathway (AID 1224819)
In short: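 LOPAC library screened for antagonism as reduced One-Glo luminescence in ERR reporter cells (2,000/well). Compounds were added after 6 h pre-incubation and left 18 h at 37C; reading followed a 30 min room-temperature reagent step.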

[16] = qHTS assay to identify small molecule agonists of the estrogen related receptor (ERR) signaling pathway (AID 1224820)
In short: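 ERR reporter cell line (from NTP), 2,000 cells/well, incubated 6 h before compound addition, then 18 h at 37 C. Luminescence measured 30 min after One-Glo reagent at room temperature.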

[17] = tested on: estrogen-related receptor alpha (ERRalpha) with PGC-1alpha coactivator, human; experiment: qHTS assay to identify small molecule antagonists of the estrogen related receptor signaling pathway with the pleiotropic PPARgamma coactivator (PGC) (AID 1224821; calls by dose curve)
In short: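 PGC/ERR reporter cell line, plated 6 h before compound addition, then exposed 18 h at 37 °C. Luciferase activity read by luminescence 30 min after One-Glo addition; decrease indicates antagonism.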

[18] = qHTS assay to identify small molecule antagonists of the estrogen related receptor signaling pathway with the pleiotropic PPARgamma coactivator (PGC) cell viability counter screen (AID 1224822;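 also: series mostly up to about 46 µM; viability read after 17.5 h compound exposure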)
In short: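 qHTS format, DMSO compound stocks pin-transferred onto PGC/ERR cells 6 h after plating; 17.5 h exposure at 37 C, then CellTiter-Fluor fluorescence.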

[19] = qHTS assay to identify small molecule agonists of the estrogen related receptor signaling pathway with the pleiotropic PPARgamma coactivator (PGC) (AID 1224823)
In short: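 PGC/ERR reporter cells seeded 6 h, then exposed to compounds (23 nL in DMSO) for 18 h at 37 C. One-Glo luciferase luminescence read after 30 min at room temperature.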

Measured: Potency

Chain of Retinoic acid receptor RXR-alpha (Homo sapiens) (P19793 whole entry, looked up): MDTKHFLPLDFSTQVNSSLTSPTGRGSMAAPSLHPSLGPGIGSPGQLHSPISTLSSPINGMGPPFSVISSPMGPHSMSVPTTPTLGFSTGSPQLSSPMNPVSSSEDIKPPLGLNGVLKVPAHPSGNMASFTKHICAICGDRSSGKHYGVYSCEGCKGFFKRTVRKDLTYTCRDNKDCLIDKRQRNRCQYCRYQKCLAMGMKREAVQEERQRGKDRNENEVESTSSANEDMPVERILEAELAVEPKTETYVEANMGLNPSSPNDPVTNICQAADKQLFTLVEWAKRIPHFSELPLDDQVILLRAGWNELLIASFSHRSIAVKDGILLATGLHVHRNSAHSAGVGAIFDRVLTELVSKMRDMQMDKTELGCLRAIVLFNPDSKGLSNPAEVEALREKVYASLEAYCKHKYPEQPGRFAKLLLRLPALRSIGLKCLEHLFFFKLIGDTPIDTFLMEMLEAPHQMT

CC1(C)OC[C@@H](COC(=O)CCc2ccc(OC[C@@H](O)CNCCNC(=O)N3CCOCC3)cc2)O1
inactive: [1] | [2] | [3] | [4] | [5] | [6] | [7] | [8] | [9] | [10]

CC(=O)c1cnccn1
not listed: [6] | [8] | [14] | [15] | [16] | [17] | [18] | [19]
inactive: all other assays above

CN(C)C(=O)Oc1ccc[n+](C)c1
not listed: [6] | [12]
inactive: all other assays above

CCC(=O)OCc1ccccc1
inactive: [1] | [2] | [3] | [4] | [5] | [11] | [7] | [8] | [9] | [10]

C[C@H]1[C@H](NC(=O)/C(=N/OC(C)(C)C(=O)O)c2csc(N)n2)C(=O)N1S(=O)(=O)O (stereo in doubt)
inactive: [2] | [3] | [4] | [5] | [6] | [7] | [9] | [10] | [12]

CC1=NS(=O)(=O)c2cc(Cl)ccc2N1
not listed: [6] | [12] | [15] | [16] | [17] | [18] | [19]
inactive: all other assays above

CCN1CCOCC1
not listed: [6] | [8] | [14] | [15] | [16] | [17] | [18] | [19]
inactive: all other assays above

[O-][n+]1cccc(CO)c1
not listed: [6] | [12] | [14] | [15] | [16] | [17] | [18] | [19]
inactive: all other assays above

CC[N+](CC)(CC(=O)Nc1c(C)cccc1C)Cc1ccccc1 (tested in a mixture with another compound)
not listed: [6] | [12] | [14] | [15] | [16] | [17] | [18] | [19]
inactive: all other assays above

CC/C=C\CCOC(C)OCC (configuration not stated)
inactive: [1] | [2] | [3] | [4] | [5] | [6] | [7] | [8] | [9] | [10]
